In the supplement of paper PMC4466140:

Biological target: AgAbp1
Assay: SPOT peptide array binding signal intensity (averaged, normalized) (arbitrary units (background-subtracted, floor 0; scale differs between SH3 domains)); higher = stronger binding of the SH3 domain to the peptide
How it was run: (§1)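 GST-fused SH3 domains from four yeast species were expressed in E. coli BL21(DE3), purified on glutathione Sepharose and incubated at 10 μg/ml overnight at 4°C in TBS-based blocking buffer on cellulose membranes carrying synthetic 15-mer peptides, with cysteines replaced by serines. Bound protein was detected with anti-GST antibody, an HRP anti-mouse secondary and luminol, then imaged and quantified with Genespotter. Binding signal is the normalized, background-subtracted spot intensity averaged over replicates, in arbitrary units that differ between domains.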

Binder | SPOT peptide array binding signal intensity
SHRLWLYAAPKRPKT | 15.5

Biological target: AgBbc1
Assay: as above
How it was run: as §1

Binder | SPOT peptide array binding signal intensity
SHRLWLYAAPKRPKT | 42

Biological target: AgBem1-D1
Assay: as above
How it was run: as §1

Binder | SPOT peptide array binding signal intensity
SHRLWLYAAPKRPKT | 110

Biological target: AgBzz1-D1
Assay: as above
How it was run: as §1

Binder | SPOT peptide array binding signal intensity
SHRLWLYAAPKRPKT | 46

Biological target: AgBzz1-D2
Assay: as above
How it was run: as §1

Binder | SPOT peptide array binding signal intensity
SHRLWLYAAPKRPKT | 42

Biological target: AgCyk3
Assay: as above
How it was run: as §1

Binder | SPOT peptide array binding signal intensity
SHRLWLYAAPKRPKT | 0.5

Biological target: AgFus1
Assay: as above
How it was run: as §1

Binder | SPOT peptide array binding signal intensity
SHRLWLYAAPKRPKT | 296

Biological target: AgHof1
Assay: as above
How it was run: as §1

Binder | SPOT peptide array binding signal intensity
SHRLWLYAAPKRPKT | 26

Biological target: AgHse1
Assay: as above
How it was run: as §1

Binder | SPOT peptide array binding signal intensity
SHRLWLYAAPKRPKT | 5

Biological target: AgLsb1
Assay: as above
How it was run: as §1

Binder | SPOT peptide array binding signal intensity
SHRLWLYAAPKRPKT | 0.5

Biological target: AgLsb4
Assay: as above
How it was run: as §1

Binder | SPOT peptide array binding signal intensity
SHRLWLYAAPKRPKT | 28.5

Biological target: AgMyo5
Assay: as above
How it was run: as §1

Binder | SPOT peptide array binding signal intensity
SHRLWLYAAPKRPKT | 5.5

Biological target: AgNbp2
Assay: as above
How it was run: as §1

Binder | SPOT peptide array binding signal intensity
SHRLWLYAAPKRPKT | 29.5

Biological target: AgRvs167
Assay: as above
How it was run: as §1

Binder | SPOT peptide array binding signal intensity
SHRLWLYAAPKRPKT | 2

Biological target: AgSho1
Assay: as above
How it was run: as §1

Binder | SPOT peptide array binding signal intensity
SHRLWLYAAPKRPKT | 23.5

Biological target: AgSla1-D1-D2
Assay: as above
How it was run: as §1

Binder | SPOT peptide array binding signal intensity
SHRLWLYAAPKRPKT | 44

Biological target: AgSla1-D3
Assay: as above
How it was run: as §1

Binder | SPOT peptide array binding signal intensity
SHRLWLYAAPKRPKT | 11

Biological target: CaAbp1-D1
Assay: as above
How it was run: as §1

Binder | SPOT peptide array binding signal intensity
SHRLWLYAAPKRPKT | 63

Biological target: CaAbp1-D2
Assay: as above
How it was run: as §1

Binder | SPOT peptide array binding signal intensity
SHRLWLYAAPKRPKT | 37.5

Biological target: CaBbc1
Assay: as above
How it was run: as §1

Binder | SPOT peptide array binding signal intensity
SHRLWLYAAPKRPKT | 100

Biological target: CaBem1-D1
Assay: as above
How it was run: as §1

Binder | SPOT peptide array binding signal intensity
SHRLWLYAAPKRPKT | 52

Biological target: CaBzz1-D1
Assay: as above
How it was run: as §1

Binder | SPOT peptide array binding signal intensity
SHRLWLYAAPKRPKT | 73

Biological target: CaBzz1-D2
Assay: as above
How it was run: as §1

Binder | SPOT peptide array binding signal intensity
SHRLWLYAAPKRPKT | 38.5

Biological target: CaCyk3
Assay: as above
How it was run: as §1

Binder | SPOT peptide array binding signal intensity
SHRLWLYAAPKRPKT | 7

Biological target: CaFus1
Assay: as above
How it was run: as §1

Binder | SPOT peptide array binding signal intensity
SHRLWLYAAPKRPKT | 266

Biological target: CaHof1
Assay: as above
How it was run: as §1

Binder | SPOT peptide array binding signal intensity
SHRLWLYAAPKRPKT | 0.5

Biological target: CaHse1
Assay: as above
How it was run: as §1

Binder | SPOT peptide array binding signal intensity
SHRLWLYAAPKRPKT | 26.2

Biological target: CaLsb1
Assay: as above
How it was run: as §1

Binder | SPOT peptide array binding signal intensity
SHRLWLYAAPKRPKT | 1.5

Biological target: CaLsb4
Assay: as above
How it was run: as §1

Binder | SPOT peptide array binding signal intensity
SHRLWLYAAPKRPKT | 48

Biological target: CaMyo5
Assay: as above
How it was run: as §1

Binder | SPOT peptide array binding signal intensity
SHRLWLYAAPKRPKT | 18

Biological target: CaNbp2
Assay: as above
How it was run: as §1

Binder | SPOT peptide array binding signal intensity
SHRLWLYAAPKRPKT | 133

Biological target: CaRvs167
Assay: as above
How it was run: as §1

Binder | SPOT peptide array binding signal intensity
SHRLWLYAAPKRPKT | 14

Biological target: CaRvs167-3
Assay: as above
How it was run: as §1

Binder | SPOT peptide array binding signal intensity
SHRLWLYAAPKRPKT | 24.5

Biological target: CaSho1
Assay: as above
How it was run: as §1

Binder | SPOT peptide array binding signal intensity
SHRLWLYAAPKRPKT | 149

Biological target: CaSla1-D1-D2
Assay: as above
How it was run: as §1

Binder | SPOT peptide array binding signal intensity
SHRLWLYAAPKRPKT | 10.5

Biological target: CaSla1-D3
Assay: as above
How it was run: as §1

Binder | SPOT peptide array binding signal intensity
SHRLWLYAAPKRPKT | 17.8

Biological target: ScAbp1
Assay: as above
How it was run: as §1

Binder | SPOT peptide array binding signal intensity
SHRLWLYAAPKRPKT | 41

Biological target: ScBbc1
Assay: as above
How it was run: as §1

Binder | SPOT peptide array binding signal intensity
SHRLWLYAAPKRPKT | 7.75

Biological target: ScBem1-D1
Assay: as above
How it was run: as §1

Binder | SPOT peptide array binding signal intensity
SHRLWLYAAPKRPKT | 19

Biological target: ScBzz1-D1
Assay: as above
How it was run: as §1

Binder | SPOT peptide array binding signal intensity
SHRLWLYAAPKRPKT | 42

Biological target: ScBzz1-D2
Assay: as above
How it was run: as §1

Binder | SPOT peptide array binding signal intensity
SHRLWLYAAPKRPKT | 71

Biological target: ScCyk3
Assay: as above
How it was run: as §1

Binder | SPOT peptide array binding signal intensity
SHRLWLYAAPKRPKT | 20

Biological target: ScFus1
Assay: as above
How it was run: as §1

Binder | SPOT peptide array binding signal intensity
SHRLWLYAAPKRPKT | 260

Biological target: ScHof1
Assay: as above
How it was run: as §1

Binder | SPOT peptide array binding signal intensity
SHRLWLYAAPKRPKT | 3.25

Biological target: ScHse1
Assay: as above
How it was run: as §1

Binder | SPOT peptide array binding signal intensity
SHRLWLYAAPKRPKT | 404

Biological target: ScLsb1
Assay: as above
How it was run: as §1

Binder | SPOT peptide array binding signal intensity
SHRLWLYAAPKRPKT | 0.5

Biological target: ScLsb2
Assay: as above
How it was run: as §1

Binder | SPOT peptide array binding signal intensity
SHRLWLYAAPKRPKT | 3

Biological target: ScLsb3
Assay: as above
How it was run: as §1

Binder | SPOT peptide array binding signal intensity
SHRLWLYAAPKRPKT | 64

Biological target: ScLsb4
Assay: as above
How it was run: as §1

Binder | SPOT peptide array binding signal intensity
SHRLWLYAAPKRPKT | ≤ 0

Biological target: ScMyo3
Assay: as above
How it was run: as §1

Binder | SPOT peptide array binding signal intensity
SHRLWLYAAPKRPKT | 10

Biological target: ScMyo5
Assay: as above
How it was run: as §1

Binder | SPOT peptide array binding signal intensity
SHRLWLYAAPKRPKT | 18.5

Biological target: ScNbp2
Assay: as above
How it was run: as §1

Binder | SPOT peptide array binding signal intensity
SHRLWLYAAPKRPKT | 30

Biological target: ScPex13
Assay: as above
How it was run: as §1

Binder | SPOT peptide array binding signal intensity
SHRLWLYAAPKRPKT | 8.75

Biological target: ScRvs167
Assay: as above
How it was run: as §1

Binder | SPOT peptide array binding signal intensity
SHRLWLYAAPKRPKT | 18.3

Biological target: ScSho1
Assay: as above
How it was run: as §1

Binder | SPOT peptide array binding signal intensity
SHRLWLYAAPKRPKT | 309

Biological target: ScSla1-D1-D2
Assay: as above
How it was run: as §1

Binder | SPOT peptide array binding signal intensity
SHRLWLYAAPKRPKT | 32

Biological target: ScSla1-D3
Assay: as above
How it was run: as §1

Binder | SPOT peptide array binding signal intensity
SHRLWLYAAPKRPKT | 5

Biological target: SpAbp1-D1
Assay: as above
How it was run: as §1

Binder | SPOT peptide array binding signal intensity
SHRLWLYAAPKRPKT | 45

Biological target: SpBbc1
Assay: as above
How it was run: as §1

Binder | SPOT peptide array binding signal intensity
SHRLWLYAAPKRPKT | 5

Biological target: SpBzz1-D1
Assay: as above
How it was run: as §1

Binder | SPOT peptide array binding signal intensity
SHRLWLYAAPKRPKT | 171

Biological target: SpBzz1-D2
Assay: as above
How it was run: as §1

Binder | SPOT peptide array binding signal intensity
SHRLWLYAAPKRPKT | 0.5

Biological target: SpCyk3
Assay: as above
How it was run: as §1

Binder | SPOT peptide array binding signal intensity
SHRLWLYAAPKRPKT | 3

Biological target: SpHof1
Assay: as above
How it was run: as §1

Binder | SPOT peptide array binding signal intensity
SHRLWLYAAPKRPKT | 84

Biological target: SpHof1-2
Assay: as above
How it was run: as §1

Binder | SPOT peptide array binding signal intensity
SHRLWLYAAPKRPKT | 24.5

Biological target: SpHof1-3
Assay: as above
How it was run: as §1

Binder | SPOT peptide array binding signal intensity
SHRLWLYAAPKRPKT | 216

Biological target: SpHse1
Assay: as above
How it was run: as §1

Binder | SPOT peptide array binding signal intensity
SHRLWLYAAPKRPKT | 157

Biological target: SpLsb1
Assay: as above
How it was run: as §1

Binder | SPOT peptide array binding signal intensity
SHRLWLYAAPKRPKT | 35.5

Biological target: SpLsb4
Assay: as above
How it was run: as §1

Binder | SPOT peptide array binding signal intensity
SHRLWLYAAPKRPKT | 38.5

Biological target: SpMyo1
Assay: as above
How it was run: as §1

Binder | SPOT peptide array binding signal intensity
SHRLWLYAAPKRPKT | 7.5

Biological target: SpNbp2
Assay: as above
How it was run: as §1

Binder | SPOT peptide array binding signal intensity
SHRLWLYAAPKRPKT | 30

Biological target: SpPex13
Assay: as above
How it was run: as §1

Binder | SPOT peptide array binding signal intensity
SHRLWLYAAPKRPKT | 23

Biological target: SpRvs167
Assay: as above
How it was run: as §1

Binder | SPOT peptide array binding signal intensity
SHRLWLYAAPKRPKT | 7.33

Biological target: SpSla1-D1-D2
Assay: as above
How it was run: as §1

Binder | SPOT peptide array binding signal intensity
SHRLWLYAAPKRPKT | 3

Biological target: SpSla1-D3
Assay: as above
How it was run: as §1

Binder | SPOT peptide array binding signal intensity
SHRLWLYAAPKRPKT | 15
